Where “and” joins values, the source holds several entries; their conditions need not be identical. Identical values can stand only once. Records with an inconclusive call do not appear. Calls of active or inactive are those of the source. Calls come from the whole dose curve; as a rule, active = well fitted curve in the direction sought with a large enough effect; inconclusive = small, poorly fitted or top-dose-only effect, or another doubt; inactive = no such curve, though single readings can be large; an effect the other way counts as inactive or inconclusive.
Legend:
[1] = Drug repurposing screens with cells derived from glioblastoma tumor samples (AID 1345199); conditions: GBM patient neurospheres viability, ATP luminescence, 48 h; note: nearly all actives have a fitted effect of over 40% in size
Outline: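 Four patient lines of CD133+ GBM neurospheres were screened at several concentrations; hits were retested in those lines plus three slower-growing GBM lines, using 48-hour treatment and ATP-based viability.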

[2] = test system: HeLa; assay: Primary qHTS to identify gynecologic anti-cancer compounds using libraries of approved drugs and bioactive compounds (AID 1345084); conditions: Gynecologic cancer cell panel viability, ATPlite luminescence, 48 h; series mostly up to 57.5 µM; note: nearly all actives have a fitted effect of over 55% in size
Outline: (§1)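 Luminescence from the ATPlite ATP-monitoring reagent indicates viable cell number; lower signal means cytotoxicity. Cells received compound 16 h after seeding and were exposed for 48 h across five concentrations.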

[3] = test system: JEG-3; assay: as above; conditions: Gynecologic cancer cell panel viability, ATPlite luminescence, 48 h; series mostly up to 57.5 µM
Outline: as §1

[4] = test system: PA-1; assay: as above; conditions: Gynecologic cancer cell panel viability, ATPlite luminescence, 48 h; series mostly up to 57.5 µM
Outline: as §1

[5] = test system: Tov112D; assay: as above; conditions: Gynecologic cancer cell panel viability, ATPlite luminescence, 48 h; series mostly up to 57.5 µM
Outline: as §1

[6] = test system: CAOV3; assay: as above; conditions: Gynecologic cancer cell panel viability, ATPlite luminescence, 48 h; series mostly up to 57.5 µM
Outline: as §1

[7] = test system: CASKI; assay: as above; conditions: Gynecologic cancer cell panel viability, ATPlite luminescence, 48 h; series mostly up to 57.5 µM
Outline: as §1

[8] = test system: OV90; assay: as above; conditions: Gynecologic cancer cell panel viability, ATPlite luminescence, 48 h; series mostly up to 57.5 µM
Outline: as §1

[9] = test system: SKOV3; assay: as above; conditions: Gynecologic cancer cell panel viability, ATPlite luminescence, 48 h; series mostly up to 57.5 µM
Outline: as §1

[10] = test system: Es-2; assay: as above; conditions: Gynecologic cancer cell panel viability, ATPlite luminescence, 48 h; series mostly up to 57.5 µM
Outline: as §1

[11] = test system: Hek293T; assay: as above; conditions: Gynecologic cancer cell panel viability, ATPlite luminescence, 48 h, control line for the selectivity index; series mostly up to 57.5 µM
Outline: as §1

[12] = test system: Tov-21-G; assay: as above; conditions: Gynecologic cancer cell panel viability, ATPlite luminescence, 48 h; series mostly up to 57.5 µM
Outline: as §1

[13] = test system: C33A; assay: as above; conditions: Gynecologic cancer cell panel viability, ATPlite luminescence, 48 h; series mostly up to 57.5 µM
Outline: as §1

[14] = at 45.9 µM (top of the series), tumour line B
[15] = at 46 µM (top of the series), tumour line A
[16] = at 46.1 µM (top of the series), tumour line C
[17] = at 20 µM (top of the series), tumour line C
[18] = at 45.9 µM (top of the series), tumour line D
% is set by controls: 0 for no effect and ±100 for the full control effect; potency is the fitted concentration of half-maximal effect.

CC1(C)O[C@@H]2C[C@H]3[C@@H]4CCC5=CC(=O)C=C[C@]5(C)[C@H]4[C@@H](O)C[C@]3(C)[C@]2(C(=O)CO)O1
inactive: activity, negative = cell killing [1, 14] -5.55% | activity, negative = cell killing [1, 15] -10.6% | activity, negative = cell killing [1, 16] -10.7%

O=C(O)C[C@H](O)C[C@H](O)/C=C/c1c(C2CC2)nc2ccccc2c1-c1ccc(F)cc1
active: Potency [2] 8.91 µM | Potency [4] 10 µM | Potency [5] 11.2 µM
inactive: Potency [3]

Cc1cc(/C=C/c2ccc3cc(N(C)C)ccc3[n+]2C)c(C)n1-c1ccccc1
inactive: activity, negative = cell killing [1, 17] -11.8%

O=S(=O)(O)c1ccc2c(N=Nc3ccc(S(=O)(=O)O)c4ccccc34)c(O)c(S(=O)(=O)O)cc2c1
inactive: activity, negative = cell killing [1, 18] -24.2% | activity, negative = cell killing [1, 16] -9.01%

CC1=C(/C=C/C(C)=C/C=C/C(C)=C/CO)C(C)(C)CCC1
active: Potency ([1]; tumour line A) 31.6 µM
inactive: activity, negative = cell killing [1, 14] -16.9% | activity, negative = cell killing [1, 18] -16.1%

COc1cc([C@@H]2c3cc4c(cc3[C@@H](O[C@@H]3O[C@@H]5CO[C@@H](C)O[C@H]5[C@H](O)[C@H]3O)[C@H]3COC(=O)[C@H]23)OCO4)cc(OC)c1O
inactive: activity, negative = cell killing [1, 18] -20.4% | activity, negative = cell killing [1, 16] -16.4%

COc1cc2c(Nc3ccc(Cl)c(Cl)c3F)ncnc2cc1OCC1C[C@@H]2CN(C)C[C@@H]2C1 (some centres undefined)
active: Potency [6] 31.6 µM | Potency [7] 11.2 µM | Potency [8] 20 µM | Potency [9] 14.1 µM | Potency [5] 17.8 µM

CCc1nc(C(N)=O)c(Nc2ccc(N3CCC(N4CCN(C)CC4)CC3)c(OC)c2)nc1NC1CCOCC1
inactive: Potency [10] | Potency [3] | Potency [8]
active: Potency [7] 7.08 µM | Potency [2] 3.55 µM | Potency [4] 2.24 µM | Potency [9] 1.12 µM

CC(C)N=c1cc2n(-c3ccc(Cl)cc3)c3ccccc3nc-2cc1Nc1ccc(Cl)cc1
active: Potency ([1]; tumour line A) 5.01 µM
inactive: activity, negative = cell killing [1, 17] -8.51%

NS(=O)(=O)OC[C@@H]1C[C@@H](n2ccc3c(N[C@H]4CCc5ccccc54)ncnc32)C[C@@H]1O
active: Potency [10] 3.16 µM | Potency [11] 2.51 µM | Potency [4] 708 nM and 1 µM | Potency [9] 10 µM | Potency [12] 501 nM and 398 nM
inactive: Potency [7] | Potency [2] | Potency [3] | Potency [8]

Nc1c(Br)cc(Br)cc1CNC1CCC(O)CC1 (centres undefined)
inactive: Potency [10] | Potency [2] | Potency [11] | Potency [3] | Potency [8] | Potency [4] | Potency [9] | Potency [12] | Potency [5] | activity, negative = cell killing [1, 14] -15.5% | activity, negative = cell killing [1, 18] -18.1% | activity, negative = cell killing [1, 16] -10.6%
active: Potency ([1]; tumour line A) 14.1 µM

CON(C)C(=O)N1N=C(c2cc(F)ccc2F)S[C@@]1(CCCN)c1ccccc1
inactive: Potency [13] | Potency [8] | Potency [9]

CC(=O)c1cnc2ccc(-c3cc(Cl)c(O)c(Cl)c3)nc2c1NC1CCC(CN(C)C)CC1 (centres undefined)
active: Potency [13] 224 nM | Potency [7] 1 µM | Potency [10] 0.891 µM | Potency [11] 0.562 µM | Potency [4] 0.501 µM | Potency [9] 0.891 µM | Potency [5] 0.447 µM

CC(C)(C)NC(=O)[C@@H]1C[C@@H]2CCCC[C@@H]2CN1C[C@@H](O)[C@H](Cc1ccccc1)NC(=O)[C@H](CC(N)=O)NC(=O)c1ccc2ccccc2n1
inactive: activity, negative = cell killing [1, 16] 7.54%
active: Potency ([1]; tumour line A) 4.47 µM

CNC(=O)c1ccc(Nc2ncc(C(F)(F)F)c(NCc3nccnc3N(C)S(C)(=O)=O)n2)cc1
active: Potency [10] 17.8 µM | Potency [2] 10 µM | Potency [11] 8.91 µM | Potency [4] 4.47 µM | Potency [5] 22.4 µM

C=CC1=C(C)C2=CC3=NC(=C(CC(=O)[O-])C4=NC(=C(C)C4=C([O-])[O-])C=c4[n-]c(c(C)c4CC)=CC1=N2)C(CCC(=O)[O-])C3C.[Cu+2].[Na+].[Na+].[Na+] (centres undefined)
inactive: activity, negative = cell killing [1, 15] -28% | activity, negative = cell killing [1, 16] 10.7%

NCc1ccc(OCCCc2sc(-c3ccc4c(c3)/C(=N/Nc3nc5ccccc5s3)CCC4)nc2C(=O)O)cc1
inactive: Potency [13] | Potency [10] | Potency [11] | Potency [3] | Potency [4] | Potency [12] | Potency [5]

CN(NC(=O)CC(=O)NN(C)C(=S)c1ccccc1)C(=S)c1ccccc1
inactive: Potency [7] | Potency [10] | Potency [2] | Potency [11] | Potency [3] | Potency [5]
active: Potency [12] 1.12 µM

CCN(CC)Cc1cc(Nc2ccnc3cc(Cl)ccc23)ccc1O
inactive: activity, negative = cell killing [1, 17] -18.3%
active: Potency ([1]; tumour line A) 12.6 µM | Potency ([1]; tumour line D) 14.1 µM

CCOc1ccc2c(c1)C(C)=CC(C)(C)N2
active: Potency ([1]; tumour line A) 39.8 µM
inactive: activity, negative = cell killing [1, 16] -10%

CC(=O)Oc1c(C)cc(OCC(O)CNC(C)C)c(C)c1C (centres undefined)
inactive: activity, negative = cell killing [1, 14] -11.9% | activity, negative = cell killing [1, 18] 5.15% | activity, negative = cell killing [1, 16] 13.3%

C#C[C@]1(O)CC[C@H]2[C@@H]3CCC4=C/C(=N/O)CC[C@@H]4[C@H]3CC[C@@]21CC
active: Potency [2] 14.1 µM | Potency ([1]; tumour line A) 12.6 µM
inactive: Potency [6] | Potency [10] | Potency [11] | Potency [3] | Potency [8] | Potency [9] | Potency [5] | activity, negative = cell killing [1, 14] -7.76% | activity, negative = cell killing [1, 16] -27.9%

Cc1ccccc1
inactive: activity, negative = cell killing [1, 14] 6.08% | activity, negative = cell killing [1, 18] -15.8% | activity, negative = cell killing [1, 16] 2.61%

CO[C@H]1C=CO[C@@]2(C)Oc3c(C)c(O)c4c(O)c(c5c(c4c3C2=O)=NC2(CCN(CC(C)C)CC2)N=5)NC(=O)/C(C)=C\C=C/[C@H](C)[C@H](O)[C@@H](C)[C@@H](O)[C@@H](C)[C@H](OC(C)=O)[C@@H]1C
inactive: activity, negative = cell killing [1, 14] -14.2% | activity, negative = cell killing [1, 16] 33.4%
active: Potency ([1]; tumour line A) 10 µM

CN(C)C/C=C/C(=O)Nc1ccc(C(=O)Nc2cccc(Nc3ncc(Cl)c(-c4c[nH]c5ccccc45)n3)c2)cc1
active: Potency [7] 0.794 µM | Potency [10] 1.78 µM | Potency [2] 0.891 µM | Potency [11] 1.26 µM | Potency [3] 3.55 µM | Potency [4] 0.891 µM | Potency [5] 0.631 µM

Cc1nc2c(-c3cnc(N)nc3)nc(N3CCOCC3)nc2n1C(C)C
active: Potency [13] 1410 nM | Potency [7] 1.26 µM | Potency [2] 1.58 µM | Potency [11] 0.708 µM | Potency [8] 1.12 µM | Potency [4] 2 µM | Potency [9] 0.562 µM | Potency [12] 0.631 µM

COc1cc(N2CCC(N(C)C)CC2)ccc1Nc1ncc(Cl)c(Nc2ccccc2P(C)(C)=O)n1
active: Potency [6] 3.55 µM | Potency [7] 7.08 µM | Potency [10] 11.2 µM | Potency [2] 3.16 µM | Potency [11] 10 µM | Potency [8] 1.58 µM | Potency [4] 8.91 µM | Potency [9] 3.55 µM | Potency [12] 7.08 µM | Potency [5] 10 µM

CO[C@@H]1[C@@H](O[C@@H]2O[C@H](C)[C@@H](O[C@H]3C[C@@](C)(O)[C@@H](O)[C@H](C)O3)[C@H](N(C)C)[C@H]2O)[C@@H](CC=O)C[C@@H](C)[C@@H](O[C@@H]2CC[C@H](N(C)C)[C@@H](C)O2)/C=C/C=C/C[C@@H](C)OC(=O)C[C@H]1O
inactive: activity, negative = cell killing [1, 17] -1.82% | activity, negative = cell killing ([1]; at 21.2 µM (top of the series), tumour line B) 2.63% | activity, negative = cell killing ([1]; at 21.2 µM (top of the series), tumour line D) 8.89%

CO/N=C(\C(=O)N[C@@H]1C(=O)N2C(C(=O)O)=C(CSc3cnns3)CS[C@H]12)c1csc(N)n1
inactive: activity, negative = cell killing [1, 14] -0.235% | activity, negative = cell killing [1, 18] 11.9%
